The results in this text go back to PubChem BioAssay (NCI).

Structures are written as SMILES. About 83,000 compounds went through this panel and 20% of them were active in at least one assay; those are over-represented in the sample as a whole.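 The test compound was applied at a single concentration to cells in 96-well plates for 48 hours, and percent growth was recorded.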 A number with no mark means an inactive call. The source made the active and inactive calls. Rule for the calls: active = growth percent below 10; inactive = the rest.

This assay deals with HL-60(TB) leukemia. As to the kind of experiment: NCI-60 one-dose screen, 48 h (100 = growth as untreated, 0 = no growth, -100 = all killed). The following applies: 10 µM unless noted.

Regarding `CC(Sc1ccccc1)C(=O)O` (stereo unspecified), the growth is 143%.
As to `COc1cc2nccc(Oc3ccc(NC(=O)Nc4cc(C)on4)c(Cl)c3)c2cc1OC`, the growth is 9.48% (active).
With `C[C@H]1C[C@@H](n2cnc3c(N)nccc32)[C@H](O)[C@@H]1O` the figure was 80.5%; with `COc1ccc(N2C(=O)C(Oc3ccccc3)C2c2ccc(C)cc2)cc1` (stereo unspecified), 85.4%.
With `COc1ccc(N=c2nc3sc4cc(Cl)ccc4n3c(N)c2C#N)cc1` the figure was 119%; with `C=C(C)[C@@H]1CC[C@]2(CO)CC[C@]3(C)[C@H](CC[C@@H]4[C@@]5(C)CCCNC(C)(C)[C@@H]5CC[C@]43C)[C@@H]12`, -51.9% (active).
With `CCCCCCCCCCCCCCNCc1ccccc1` the figure was 51.9%.
Consider `O=S(=O)(NCCNc1nccc(-c2c(-c3cccc(F)c3)nc3occn23)n1)c1ccc(Br)cc1`, for which the growth is 103%.
As to `CCSc1cnnc2ccccc12`, the growth is 91.5%.
Take `COc1ccc(/C=C2\COc3ccc(O)c(O)c3C2=O)c(OC)c1OC`: the growth is -28.8% (active).
With `COc1ccc(/C=C/C(=O)c2cc3c(N)c(C(=O)Nc4cccc(Cl)c4C)sc3nc2C)cc1` the figure was 4.92% (active); with `CCCCCCCCCCC(C)Br` (stereo unspecified), 93.1%; with `CC1OC(C(=O)N2CCN(CCO)CC2)CC1COC1CCCCC1` (stereo unspecified), 98.3% [50 µM].
With `OCCN1CCCCCCC1` the figure was 102%.
With `O=C1CC2C=CCN2C=C1NC(=O)c1ccccc1` (stereo unspecified) the figure was 100%.
Turning to `COc1cccc(/C=C/C(=O)c2cc3c(N)c(C(=O)Nc4cccc5ccccc45)sc3nc2C)c1`, the growth is 3.98% (active).
